# Laboratory results reported in PubChem BioAssay (NCATS).
# Records with an inconclusive call do not appear. The source made the active and inactive calls. Unless noted, calls follow the shape of the dose curve; as a rule, active = well fitted curve in the direction sought with a large enough effect; inconclusive = small, poorly fitted or top-dose-only effect, or another doubt; inactive = no such curve, though single readings can be large; an effect the other way counts as inactive or inconclusive.
# Columns and labels:
# [1] = Quantitative High-Throughput drug screen in 47 multiple myeloma cell lines against the NCATS MIPE library collection: PE2_PLB cell viability assay (AID 1919869); conditions: PE2_PLB myeloma cells viability, ATP luminescence, 48 h; series mostly up to 45.8 µM; also: nearly all actives have a fitted effect of over 35% in size
# Summary of the method: (§1)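 ATP-based luminescence (CellTiter-Glo, 5 min RT incubation) quantified surviving cells following two days' treatment with MIPE 4.0 agents at 37 °C, 5% CO2.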
# [2] = Quantitative High-Throughput drug screen in 47 multiple myeloma cell lines against the NCATS MIPE library collection: RPMI8226_ATCC cell viability assay (AID 1919871); conditions: RPMI8226 myeloma viability, CellTiter-Glo ATP luminescence, 48 h; series mostly up to 45.8 µM; also: nearly all actives have a fitted effect of over 30% in size
# Summary of the method: as §1
# [3] = Quantitative High-Throughput drug screen in 47 multiple myeloma cell lines against the NCATS MIPE library collection: OPM2_DSMZ cell viability assay (AID 1919872); conditions: OPM2 myeloma viability, CellTiter-Glo ATP luminescence, 48 h; series mostly up to 45.8 µM; also: nearly all actives have a fitted effect of over 30% in size
# Summary of the method: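 Luminescent ATP measurement with CellTiter-Glo gives viability, scaled between DMSO-only wells (100%) and media-only wells (0%). Cells, 500 per well, faced library compounds for 48 hours at 37C.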
# [4] = Quantitative High-Throughput drug screen in 47 multiple myeloma cell lines against the NCATS MIPE library collection: KMS11_JCRBsus cell viability assay (AID 1919873); conditions: KMS11 myeloma viability, CellTiter-Glo ATP luminescence, 48 h; series mostly up to 45.8 µM; also: nearly all actives have a fitted effect of over 50% in size
# Summary of the method: as §1
# [5] = Quantitative High-Throughput drug screen in 47 multiple myeloma cell lines against the NCATS MIPE library collection: KMS28BM_JCRB cell viability assay (AID 1919874); conditions: CellTiter-Glo ATP, 48 h; series mostly up to 45.8 µM; also: nearly all actives have a fitted effect of over 35% in size
# Summary of the method: as §1
# [6] = qHTS drug screen for cell cycle checkpoint inhibitors in PARPi-resistant BRCA-mutant ovarian cancer cell lines. (AID 1963452; calls by dose curve); conditions: PEO1/OlaR viability, CellTiter-Glo luminescence, 96 h; for Z-AUC: stronger effect = lower value
# Summary of the method: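 PEO1, PEO4 and PEO1/OlaR ovarian cancer cells, 600 per well, exposed 96 h at 37C to a dilution series. Viability read by CellTiter-Glo luminescence, normalized to DMSO and empty wells; activity summarized as Z-AUC.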
# [7] = qHTS profiling for inhibitors of Plasmodium falciparum proliferation (AID 504749);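 as to activity, negative = inhibition: 0% = DMSO vehicle and full inhibition = artemisinin control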; as to all read-outs here: nearly all actives have a fitted effect of over 60% in size; conditions: P. falciparum in erythrocytes, SYBR Green DNA, 72 h; for activity, negative = inhibition: at 28.7 µM (top of the series)
# Summary of the method: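 In a 72 h erythrocytic culture (37 C, humidified, 5% CO2) at 2.5% hematocrit and 0.3% starting parasitemia, compounds were tested; SYBR Green I in detergent lysis buffer stained parasite DNA overnight.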
# [8] = Quantitative High-Throughput drug screen in 47 multiple myeloma cell lines against the NCATS MIPE library collection: PCM6_Riken cell viability assay (AID 1919870); conditions: CellTiter-Glo ATP, 48 h; series mostly up to 45.8 µM; also: nearly all actives have a fitted effect of over 30% in size
# Summary of the method: as §1
# [9] = qHTS for identification of novel therapeutic agents for treatment of microphthalmiaassociated transcription factor (MiT) renal cell carcinoma (RCC) (AID 1963991; calls by dose curve;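 as to z-score: curves scaled with 100% = DMSO viability and 0% = empty wells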); conditions: CellTiter-Glo, 48 h; for z-score: stronger effect = lower value
# Summary of the method: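 UOK109/UOK124/UOK145 (TFE3 fusions, three partners); 500 cells/well; MIPE v4.0, 1912 cpds, 11 conc.; 48 h, 37 C; CellTiter-Glo, 15 min RT; lum. Norm.: DMSO 100%, empty 0%.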
# [10] = measured here: PEO1 parental Z-AUC
# [11] = TFE3-RCC UOK109 viability, measured here: UOK109 Z-AUC
# [12] = TFE3-RCC viability, measured here: UOK124 Z-AUC
# [13] = TFE3-RCC viability, measured here: UOK145 Z-AUC
# Potency is read from the fitted curve at half-maximal effect.
smiles,measurement,setting,value
CCCc1nc2c(C)cc(-c3nc4ccccc4n3C)cc2n1Cc1ccc(-c2ccccc2C(=O)O)cc1,Potency,[1],11.8 µM (active)
same,Potency,[2],inactive
same,Potency,[3],inactive
same,Potency,[4],inactive
same,Potency,[5],inactive
same,Z-AUC,[6],0.748 (inactive)
same,Z-AUC,[6]; [10],1.08
same,Z-AUC,[6]; measured here: PEO4 Z-AUC,0.729
same,"activity, negative = inhibition",[7]; parasite line A,-11.3% (inactive)
same,Potency,[7]; parasite line B,1.78 µM (active)
Cc1ccc(-n2nc(C(C)(C)C)cc2NC(=O)Nc2ccc(OCCN3CCOCC3)c3ccccc23)cc1,Potency,[1],16.6 µM (active)
same,Potency,[8],23.5 µM (active)
same,Potency,[3],inactive
same,Potency,[5],inactive
same,Z-AUC,[6],0.154 (inactive)
same,Z-AUC,[6]; [10],0.786
same,Z-AUC,[6]; measured here: PEO4 Z-AUC,0.35
Cc1c(CCOc2ccc(C(=O)O)cc2)c2cc(Cl)ccc2n1C(c1ccccc1)c1ccccc1,Potency,[1],inactive
same,Potency,[8],inactive
same,Potency,[4],inactive
same,Z-AUC,[6],0.749 (inactive)
same,Z-AUC,[6]; [10],1.16
same,Z-AUC,[6]; measured here: PEO4 Z-AUC,0.896
OCCC#Cc1nc(-c2ccc(F)cc2)c(-c2ccncc2)n1CCCc1ccccc1,Potency,[1],20.9 µM (active)
same,Potency,[8],23.5 µM (active)
same,Z-AUC,[6],1.23 (inactive)
same,Z-AUC,[6]; [10],0.482
same,Z-AUC,[6]; measured here: PEO4 Z-AUC,0.663
CO[C@@H]1[C@H](N(C)C(=O)c2ccccc2)C[C@H]2O[C@]1(C)n1c3ccccc3c3c4c(c5c6ccccc6n2c5c31)C(=O)NC4,Potency,[1],0.59 µM (active)
same,Potency,[2],7.43 µM (active)
same,Potency,[3],3.72 µM (active)
same,Potency,[4],1.87 µM (active)
same,Potency,[5],2.96 µM (active)
same,Potency,[6],1.55 µM (active)
same,Z-AUC,[6]; [10],-1.27
same,Z-AUC,[6]; measured here: PEO4 Z-AUC,-1.21
CCn1c(-c2nonc2N)nc2c(C#CC(C)(C)O)ncc(OC[C@H]3CCCNC3)c21,Potency,[1],9.35 µM (active)
same,Potency,[8],14.8 µM (active)
same,Potency,[4],2.96 µM (active)
same,Potency,[5],0.372 µM (active)
same,Z-AUC,[6],1.22 (inactive)
same,Z-AUC,[6]; [10],0.92
same,Z-AUC,[6]; measured here: PEO4 Z-AUC,1.41
CC(=O)NC(C)c1ccc(Oc2ccc(OC(C)C)cc2)cc1 (configuration not stated),Potency,[1],16.6 µM (active)
same,Potency,[8],16.6 µM (active)
same,Potency,[3],8.33 µM (active)
same,Z-AUC,[6],0.0363 (inactive)
same,Z-AUC,[6]; [10],0.0694
same,Z-AUC,[6]; measured here: PEO4 Z-AUC,-0.363
OC(CCN1CCCCC1)(c1ccccc1)C1CC2C=CC1C2 (configuration not stated),Potency,[1],inactive
same,Potency,[8],inactive
same,Potency,[3],inactive
same,Potency,[5],inactive
same,Z-AUC,[6],-0.614 (inactive)
same,Z-AUC,[6]; [10],-0.36
same,Z-AUC,[6]; measured here: PEO4 Z-AUC,-0.607
same,z-score,[9]; [11],0.676
same,z-score,[9]; [12],0.56
same,z-score,[9]; [13],0.997
CCN(CC)CCCC(C)Nc1nc(C)cc(Nc2ccc3nc(C)cc(N)c3c2)n1 (configuration not stated),Potency,[1],10.5 µM (active)
same,Potency,[2],inactive
same,Potency,[3],inactive
same,Potency,[4],inactive
same,Potency,[5],inactive
same,Z-AUC,[6],0.723 (inactive)
same,Z-AUC,[6]; [10],0.692
same,Z-AUC,[6]; measured here: PEO4 Z-AUC,0.29
same,z-score,[9]; [11],0.273
same,z-score,[9]; [12],0.864
same,z-score,[9]; [13],0.237
CCCS(=O)(=O)Nc1ccc(F)c(C(=O)c2c[nH]c3ncc(-c4ccc(Cl)cc4)cc23)c1F,Potency,[1],11.8 µM (active)
same,Potency,[8],5.26 µM (active)
same,Potency,[4],8.33 µM (active)
same,Z-AUC,[6],0.0673 (inactive)
same,Z-AUC,[6]; [10],-0.745
same,Z-AUC,[6]; measured here: PEO4 Z-AUC,-0.427
O=C(O)COCCN1CCN(C(c2ccccc2)c2ccc(Cl)cc2)CC1 (configuration not stated),Potency,[1],inactive
same,Potency,[8],inactive
same,Potency,[3],inactive
same,Potency,[4],inactive
same,Potency,[5],inactive
same,z-score,[9]; [11],0.871
same,z-score,[9]; [12],0.439
same,z-score,[9]; [13],0.674
COc1ccc(-c2ccc3c(N4CCOC[C@H]4C)nc(N4CCOC[C@H]4C)nc3n2)cc1CO,Potency,[1],0.0148 µM (active)
same,Potency,[8],0.0166 µM (active)
same,Potency,[3],0.0209 µM (active)
same,Potency,[5],0.0083 µM (active)
same,Potency,"[9]; TFE3-RCC UOK109 viability, active = Z-AUC below -0.8 in all three lines",0.0935 µM (active)
same,z-score,[9]; [11],-1.8
same,z-score,[9]; [12],-2.87
same,z-score,[9]; [13],-2.13
COc1nc(-c2ccc3c(c2)OCO3)n(-c2ccc(NC(=O)CSc3ccccc3)cc2)n1,Potency,[1],inactive
same,Potency,[8],inactive
same,Potency,[3],inactive
same,Potency,[4],inactive
same,Z-AUC,[6],1.83 (inactive)
same,Z-AUC,[6]; [10],1.23
same,Z-AUC,[6]; measured here: PEO4 Z-AUC,1.19
O=C(Nc1ccc(F)c(C(F)(F)F)c1)Nc1nnc(-c2ccncc2)s1,Potency,[8],1.87 µM (active)
NC(=O)c1ccc(I)c([N+](=O)[O-])c1,Potency,[1],20.9 µM (active)
same,Potency,[3],inactive
same,Potency,[4],inactive
same,Potency,[5],inactive
same,Z-AUC,[6],1.56 (inactive)
same,Z-AUC,[6]; [10],1.77
same,Z-AUC,[6]; measured here: PEO4 Z-AUC,1.61
NS(=O)(=O)c1cc2c(cc1Cl)NC=NS2(=O)=O,Potency,[8],inactive
same,Potency,[2],inactive
same,Potency,[3],inactive
same,Potency,[5],inactive
same,Z-AUC,[6],0.885 (inactive)
same,Z-AUC,[6]; [10],1.02
same,Z-AUC,[6]; measured here: PEO4 Z-AUC,0.779
same,"activity, negative = inhibition",[7]; parasite line A,7.83% (inactive)
same,"activity, negative = inhibition",[7]; parasite line B,11% (inactive)
O=C(O)CCc1ccc(NCc2cccc(Oc3ccccc3)c2)cc1,Potency,[8],inactive
same,Potency,[2],inactive
same,Potency,[3],inactive
same,Potency,[4],inactive
same,Z-AUC,[6],1.62 (inactive)
same,Z-AUC,[6]; [10],1.54
same,Z-AUC,[6]; measured here: PEO4 Z-AUC,1.47
same,z-score,[9]; [11],0.226
same,z-score,[9]; [12],0.797
same,z-score,[9]; [13],0.0253
Cc1cc([C@@H](C)Nc2ccccc2C(=O)O)c2nc(N3CCOCC3)cc(=O)n2c1,Potency,[1],9.59 µM (active)
same,Potency,[3],42.9 µM (active)
same,Z-AUC,[6],0.266 (inactive)
same,Z-AUC,[6]; [10],0.877
same,Z-AUC,[6]; measured here: PEO4 Z-AUC,0.854
COc1cc(F)c(F)c(Nc2ccc(I)cc2F)c1NS(=O)(=O)C1(C[C@H](O)CO)CC1,Potency,[8],14.8 µM (active)
same,Potency,[2],10.5 µM (active)
same,Potency,[3],inactive
same,Potency,[4],16.6 µM (active)
same,Potency,[5],20.9 µM (active)
same,Potency,[6],2.45 µM (active)
same,Z-AUC,[6]; [10],-1.43
same,Z-AUC,[6]; measured here: PEO4 Z-AUC,-1.19
OC[C@H](Cc1ccccc1)Nc1nc(Oc2ccc3c(c2)CCC3)nc2c1ncn2Cc1ccc(-c2ccccc2)cc1,Potency,[8],inactive
same,Potency,[2],inactive
same,Potency,[3],inactive
same,Potency,[5],inactive
same,Z-AUC,[6],0.712 (inactive)
same,Z-AUC,[6]; [10],0.249
same,Z-AUC,[6]; measured here: PEO4 Z-AUC,0.323
CNCc1ccc(-c2[nH]c3cc(F)cc4c3c2CCNC4=O)cc1,Potency,[1],inactive
same,Potency,[2],inactive
same,Potency,[3],inactive
same,Z-AUC,[6],0.567 (inactive)
same,Z-AUC,[6]; [10],0.569
same,Z-AUC,[6]; measured here: PEO4 Z-AUC,0.848
CCOc1cc(C=C2C(=O)N(c3ccccc3)N=C2C)cc(Cl)c1OCC(=O)OC,Potency,[8],16.6 µM (active)
same,Potency,[2],inactive
same,Potency,[3],inactive
same,Potency,[4],inactive
same,Potency,[5],inactive
